{"source": "ChEMBL document CHEMBL3988442", "about": "“University of Dundee, Small-Polar-MMV Screening Library” (2021)", "key": {"[1]": {"biological_target": "T1, Aspartate--tRNA(Asp/Asn) ligase (Mycobacterium tuberculosis (strain ATCC 25618 / H37Rv)) (UniProt P9WFW3)", "T1 sequence (whole entry)": "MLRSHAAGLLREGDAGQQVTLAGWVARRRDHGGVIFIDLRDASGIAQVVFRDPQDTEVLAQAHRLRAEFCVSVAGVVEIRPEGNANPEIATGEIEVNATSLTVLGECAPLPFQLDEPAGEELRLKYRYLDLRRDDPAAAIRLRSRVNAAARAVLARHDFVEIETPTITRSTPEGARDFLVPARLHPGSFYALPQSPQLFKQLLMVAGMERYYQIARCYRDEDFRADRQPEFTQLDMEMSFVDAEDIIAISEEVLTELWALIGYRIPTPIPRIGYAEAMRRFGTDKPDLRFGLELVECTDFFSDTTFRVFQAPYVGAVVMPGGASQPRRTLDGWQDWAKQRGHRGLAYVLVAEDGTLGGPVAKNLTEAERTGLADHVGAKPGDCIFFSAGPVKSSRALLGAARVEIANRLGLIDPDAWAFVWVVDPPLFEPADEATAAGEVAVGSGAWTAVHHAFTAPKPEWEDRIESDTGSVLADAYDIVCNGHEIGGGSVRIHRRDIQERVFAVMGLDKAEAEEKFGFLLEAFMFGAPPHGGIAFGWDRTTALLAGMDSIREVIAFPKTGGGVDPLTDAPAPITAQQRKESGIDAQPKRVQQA", "assay": "Assay for Asp RNA synthetase-1 from Mycobacterium tuberculosis", "assay_type": "functional", "parameters": "scale not given: direction of the effect not stated beside the values", "settings": "30 µM"}, "[2]": {"biological_target": "Shiga toxin 2 (Escherichia coli O157:H7) (UniProt P09385+P09386)", "assay": "E. coli 0.157:H7 Shiga Toxin SOP - stx2 screening assay", "assay_type": "functional", "parameters": "scale not given: direction of the effect not stated beside the values", "settings": "30 µM"}}}
{"smiles": "O=C(c1c[nH]c(=O)c(Cl)c1)N1C[C@@H]2CC[C@H](C1)N(Cc1ccccc1)C2", "values": [{"measurement": "Percent Effect", "setting": "[1]", "result": -1.71, "unit": "%"}, {"measurement": "Percent Effect", "setting": "[2]", "result": 3.61, "unit": "%"}]}
{"smiles": "O=C1CC[C@H]2[C@H](CCN2C(=O)C2CCOCC2)N1Cc1ccncc1", "values": [{"measurement": "Percent Effect", "setting": "[1]", "result": -6.47, "unit": "%"}, {"measurement": "Percent Effect", "setting": "[2]", "result": -35.2, "unit": "%"}]}
{"smiles": "COC(=O)c1cc(OCC2CCC2)cc(C(=O)N[C@@H]2CNCC[C@H]2O)c1", "values": [{"measurement": "Percent Effect", "setting": "[1]", "result": 6.47, "unit": "%"}, {"measurement": "Percent Effect", "setting": "[2]", "result": -42.6, "unit": "%"}]}
{"smiles": "c1cnnc(N2CCCC(NCc3ccc(-n4cccn4)cc3)C2)c1", "note": "(stereo not drawn)", "values": [{"measurement": "Percent Effect", "setting": "[1]", "result": -2.36, "unit": "%"}, {"measurement": "Percent Effect", "setting": "[2]", "result": 11, "unit": "%"}]}
{"smiles": "O=C(NC1CC1)c1cc(NC(=O)N2CCCC(O)C2)ccc1Cl", "note": "(stereo not drawn)", "values": [{"measurement": "Percent Effect", "setting": "[1]", "result": -0.137, "unit": "%"}, {"measurement": "Percent Effect", "setting": "[2]", "result": -38.6, "unit": "%"}]}
{"smiles": "Cc1cc(C(=O)N2CCCCC2c2nc(C)cs2)[nH]n1", "note": "(stereo not drawn)", "values": [{"measurement": "Percent Effect", "setting": "[1]", "result": -5.22, "unit": "%"}, {"measurement": "Percent Effect", "setting": "[2]", "result": -15.7, "unit": "%"}]}
{"smiles": "CN(C)C[C@@H]1C[C@@H]2CN(C(=O)c3ccoc3)CC[C@@H]2N1CC1CC1", "values": [{"measurement": "Percent Effect", "setting": "[1]", "result": 2.34, "unit": "%"}, {"measurement": "Percent Effect", "setting": "[2]", "result": 8.89, "unit": "%"}]}
{"smiles": "CN(Cc1ccsc1)C(=O)c1cc2c([nH]c1=O)CCCC2=O", "values": [{"measurement": "Percent Effect", "setting": "[1]", "result": -1.51, "unit": "%"}, {"measurement": "Percent Effect", "setting": "[2]", "result": 12.2, "unit": "%"}]}
{"smiles": "CC(C(=O)Nc1ncccn1)N1CCCN(c2nccs2)CC1", "note": "(stereo not drawn)", "values": [{"measurement": "Percent Effect", "setting": "[1]", "result": 0.767, "unit": "%"}, {"measurement": "Percent Effect", "setting": "[2]", "result": -54.2, "unit": "%"}]}
{"smiles": "CCc1cc(N[C@H]2CC[C@H](O)CC2)n2nc(C)c(C)c2n1", "values": [{"measurement": "Percent Effect", "setting": "[1]", "result": 1.45, "unit": "%"}, {"measurement": "Percent Effect", "setting": "[2]", "result": -12.4, "unit": "%"}]}
{"smiles": "Cc1cccnc1CNCC1(O)CCCN(CC2CCCCC2)C1=O", "note": "(stereo not drawn)", "values": [{"measurement": "Percent Effect", "setting": "[1]", "result": -2.28, "unit": "%"}, {"measurement": "Percent Effect", "setting": "[2]", "result": 13.1, "unit": "%"}]}
{"smiles": "CCSCC(C)NCc1nncn1C1CCCCC1", "note": "(stereo not drawn)", "values": [{"measurement": "Percent Effect", "setting": "[1]", "result": 1.39, "unit": "%"}, {"measurement": "Percent Effect", "setting": "[2]", "result": 13.1, "unit": "%"}]}
{"smiles": "COCCN1C(=O)C[C@H]2[C@H]1CCN2Cc1cccc(C#N)c1", "values": [{"measurement": "Percent Effect", "setting": "[1]", "result": -5.22, "unit": "%"}, {"measurement": "Percent Effect", "setting": "[2]", "result": -7.15, "unit": "%"}]}
{"smiles": "CNC(=O)CN1CCCC12CCN(C(=O)c1ccc(F)cc1)CC2", "values": [{"measurement": "Percent Effect", "setting": "[1]", "result": -5.42, "unit": "%"}, {"measurement": "Percent Effect", "setting": "[2]", "result": -14.4, "unit": "%"}]}
{"smiles": "CCC(CNC(=O)c1cc(OC)ccc1Br)N1CCc2ccccc2C1", "note": "(stereo not drawn)", "values": [{"measurement": "Percent Effect", "setting": "[1]", "result": 4.47, "unit": "%"}, {"measurement": "Percent Effect", "setting": "[2]", "result": 9.68, "unit": "%"}]}
{"smiles": "COCCc1noc(CN2CCCCC2Cn2nc(C)cc2C)n1", "note": "(stereo not drawn)", "values": [{"measurement": "Percent Effect", "setting": "[1]", "result": -0.417, "unit": "%"}, {"measurement": "Percent Effect", "setting": "[2]", "result": 1.32, "unit": "%"}]}
{"smiles": "CCN(CC)CCNc1ncc(-c2cc(C)no2)c(-c2ccoc2C)n1", "values": [{"measurement": "Percent Effect", "setting": "[1]", "result": 2.28, "unit": "%"}, {"measurement": "Percent Effect", "setting": "[2]", "result": 7.04, "unit": "%"}]}
{"smiles": "Cn1cnc2c1CCN(CCCOc1ccc(C#N)cc1)C2", "values": [{"measurement": "Percent Effect", "setting": "[1]", "result": -4.46, "unit": "%"}, {"measurement": "Percent Effect", "setting": "[2]", "result": -24.8, "unit": "%"}]}
{"smiles": "CC(NC(=O)CCCOc1ccccc1)c1nnc2n1CCCCC2", "note": "(stereo not drawn)", "values": [{"measurement": "Percent Effect", "setting": "[1]", "result": 4.5, "unit": "%"}, {"measurement": "Percent Effect", "setting": "[2]", "result": 19.8, "unit": "%"}]}
